High-throughput results deposited in PubChem BioAssay by several laboratories.
The list is not random: actives were taken first. Their share in the collection is about 5.1%.
GRIN3A LBD mod: binders of NR3A ligand-binding domain, primary screen, biophysical, differential scanning fluorimetry, uHTS | AID 1259313, 2017 | actives 2.5% (n = 340,000) | NR3A LBD differential scanning fluorimetry, Tm shift; 0% = protein alone, 100% = glycine-bound protein | Glutamate receptor ionotropic, NMDA 3A (GRIN3A) ligand-binding domain | Tm shift relative to glycine control, % at 25 µM;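 active = melting temperature shift of at least 10% of the positive control shift, at one fixed dose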
MPTP inh: mitochondrial permeability transition pore inhibitors, primary screen, biochemical, isolated mouse mitochondria, absorbance. Ca2+ swelling absorbance, 30 min. inhibition, % at 10 µM. actives 1.4% (n = 360,000);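 active = inhibition of 50% or more, scaled per plate between neutral and stimulator controls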;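 also: 0% = DMSO wells given calcium and 100% = 1 mM EGTA wells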
ANO1 block: TMEM16A chloride channel inhibitors, primary screen, cell-based, HTS; actives 1.2% (n = 310,000); HEK293 TMEM16A/YFP iodide influx fluorescence, ionomycin; normalized B-score (activity score, 25-100; higher = stronger inhibition) at 10 µM;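 active = ratio plate-corrected score three or more library SD toward inhibition, starting fluorescence score within five deviations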;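 also: score derived from kinetic fluorescence span divided by baseline fluorescence per well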
Target sequence (Q8BHY3 whole entry, looked up): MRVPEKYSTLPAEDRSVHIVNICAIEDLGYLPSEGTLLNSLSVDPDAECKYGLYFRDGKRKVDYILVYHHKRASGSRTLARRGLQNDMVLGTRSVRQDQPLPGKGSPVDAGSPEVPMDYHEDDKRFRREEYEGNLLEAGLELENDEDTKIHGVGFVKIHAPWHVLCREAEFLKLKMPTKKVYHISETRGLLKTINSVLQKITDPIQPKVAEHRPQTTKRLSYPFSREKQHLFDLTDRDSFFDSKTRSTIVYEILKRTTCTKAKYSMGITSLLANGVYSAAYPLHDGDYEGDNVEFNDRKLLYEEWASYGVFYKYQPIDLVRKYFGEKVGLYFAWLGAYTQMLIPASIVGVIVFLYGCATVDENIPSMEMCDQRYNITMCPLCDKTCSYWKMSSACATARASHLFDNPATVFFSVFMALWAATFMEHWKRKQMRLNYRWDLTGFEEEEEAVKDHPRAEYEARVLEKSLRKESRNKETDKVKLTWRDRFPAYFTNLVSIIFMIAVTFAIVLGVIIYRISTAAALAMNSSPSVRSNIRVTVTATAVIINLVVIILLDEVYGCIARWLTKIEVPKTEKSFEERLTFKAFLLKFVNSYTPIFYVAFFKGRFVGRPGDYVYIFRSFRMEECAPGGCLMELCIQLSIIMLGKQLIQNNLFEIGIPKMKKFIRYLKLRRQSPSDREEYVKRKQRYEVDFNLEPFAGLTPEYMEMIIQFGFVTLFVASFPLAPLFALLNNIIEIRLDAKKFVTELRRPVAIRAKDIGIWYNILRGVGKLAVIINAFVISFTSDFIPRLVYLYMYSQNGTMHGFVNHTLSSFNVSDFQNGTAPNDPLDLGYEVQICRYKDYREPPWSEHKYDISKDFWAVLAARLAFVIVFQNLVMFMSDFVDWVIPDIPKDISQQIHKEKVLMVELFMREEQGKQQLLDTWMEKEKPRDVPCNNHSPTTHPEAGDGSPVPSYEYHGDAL
CRFR2-BP antag: antagonists of CRF-BP/CRF-R2 complex, primary screen, cell-based, HEK293, calcium dye fluorescence, uHTS; CRF-induced calcium fluorescence; inhibition, % at 11.8 µM; actives 0.59% (n = 350,000); AID 588475, 2011;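 active = inhibition of the ligand-induced calcium signal above about 50% at the single tested concentration, limit read from the data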
CRFBP-R2 agonist: agonists of CRF-BP/CRF-R2 complex, primary screen, cell-based, HEK293, calcium dye fluorescence, uHTS. CRF-binding protein / CRF receptor 2 complex (human). calcium dye fluorescence (FLIPR); percent of saturating CRF peptide response. activation, % at 13.2 µM. actives 0.46% (n = 350,000). AID 588473, 2011;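 active = activation of at least 50%, plus an integration ratio under a set limit after plate pattern correction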;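 also: plate controls were neutral control wells without compound for no effect and CRF at EC100 for full effect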
ANO1 activ: TMEM16A chloride channel activators or potentiators, primary screen, cell-based, HTS. Anoctamin-1 (Mus musculus), Q8BHY3. HEK293 TMEM16A/YFP-H148Q/I152L, iodide quench fluorescence; active compounds read low. B-score at 10 µM. actives 0.3% (n = 340,000);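 active = fluorescence-ratio B-score plate-corrected deviation score at least 3 library SD below zero, with starting fluorescence score within 5 deviations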;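 also: channel opened by trigger with iodide after compound preincubation; score built on the fluorescence ratio of max minus min over baseline; more negative score means more quench and so TMEM16A activation or potentiation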
The depositor's hits bear a star; i = inactive; · = not tested or not shown.

SMILES | GRIN3A LBD mod | MPTP inh | ANO1 block | CRFR2-BP antag | CRFBP-R2 agonist | ANO1 activ
CCOC(=O)C1=C(c2ccccc2)c2ccccc2OC1C(=O)OCC (stereo unspecified) | 1 | 0 | · | 1 | -6 | i
COc1ccc(-c2c(-c3ccc(O)cc3O)n[nH]c2C(F)(F)F)cc1 | 5 | 4 | i | 5 | 0 | i
Cc1ccccc1-c1nc(S(=O)(=O)c2ccccc2)c(N2CCCC2)o1 | -2 | 0 | · | 8 | 0 | i
CCCCNC(=S)Nc1ccc2cn[nH]c2c1 | 21* | -1 | i | -4 | -4 | i
NC(=O)COC(=O)c1ccc(-c2ccc(O)cc2)cc1 | -10 | 0 | i | 80* | 1 | i
NC(=O)c1sc2nc(-c3cccs3)ccc2c1N | 5 | 0 | i | 7 | 0 | i
CC1(c2nnc(-c3cccc(Cl)c3)o2)CC(c2cccc([N+](=O)[O-])c2)=NO1 (stereo unspecified) | 1 | -1 | i | 32 | 2 | -27*
COc1ccc(Nc2nc(-c3ccccc3)c3ccccc3n2)cc1 | 1 | -1 | i | -2 | 1 | i
CCN(CC(=O)NCc1ccc(Cl)cc1)C(=O)c1sccc1C | 4 | -1 | · | 3 | 1 | i
CC1CN(C(=O)c2ccc(NS(=O)(=O)c3ccc(C(C)(C)C)cc3)cc2)CC(C)O1 (stereo unspecified) | 1 | 2 | · | -58 | 57* | i
NS(=O)(=O)c1ccc(CCNC(=O)c2cc(-c3cc(Cl)ccc3O)n[nH]2)cc1 | 25* | 7 | i | -3 | 1 | i
CC(=O)N1c2ccc(S(=O)(=O)N(C)CC(=O)NC3CCCC3)cc2CC1C (stereo unspecified) | -1 | -2 | i | 63* | 2 | i
CCn1c(SCC(N)=O)nnc1-c1ccc(OC)c(OC)c1 | 13* | -1 | i | 2 | -3 | i
Cc1ccc(/C=C/c2nc3ccccc3s2)s1 | -29 | 0 | i | -9 | 12 | i
COc1ccc(C2CC(c3cccc(Cl)c3)=NN2c2ccc(S(N)(=O)=O)cc2)cc1 (stereo unspecified) | 28* | 0 | · | -6 | 7 | ·
Cc1ccccc1-n1c2nc(=O)n(C)c(=O)c-2cc2ccccc21 | -1 | 2 | 100* | -29 | 2 | i
Nc1c(N(CCC2=CCCCC2)C(=O)Cc2ccccc2F)c(=O)[nH]c(=O)n1Cc1ccccc1 | 0 | -1 | · | -26 | 22 | i
COc1ccc(CC(=O)Nc2cc(S(=O)(=O)N3CCOCC3)ccc2N2CCCC2)cc1 | · | 0 | · | -16 | 3 | ·
CC1CCN(S(=O)(=O)c2ccc3c(c2)CC(C)N3C(=O)C2CCC2)CC1 (stereo unspecified) | 1 | 1 | 25* | 12 | 1 | i
Cc1ccc(S(=O)(=O)c2nc(Nc3nccs3)sc2Cl)cc1 | 12* | 42 | i | -8 | 1 | i
Cc1cccc(-n2c(N)c(-c3nc4ccccc4n3C)c3nc4ccccc4nc32)c1 | 0 | 2 | i | -103 | 37 | i
CC(=O)N1N=C(c2ccc(Cl)cc2)CC1c1ccc([N+](=O)[O-])cc1 (stereo unspecified) | 2 | 0 | i | -3 | 3 | i
CCCCCC(=O)N1C[C@H](O)[C@@H](n2cc(COC(=O)c3ccccc3)nn2)C[C@@H]1c1ccc(OC)cc1 | · | -3 | · | 1 | 0 | ·
CCOC(=O)c1sc(NC(=O)C2CCCCC2)nc1C | 0 | 4 | i | -33 | -4 | i
Cc1ccccc1C(=O)N1CCC[C@H]1C(=O)N1CCC[C@H]1C(=O)NCc1ccccn1 | · | 1 | · | · | · | ·
SMILES | GRIN3A LBD mod | MPTP inh | ANO1 block | CRFR2-BP antag | CRFBP-R2 agonist | ANO1 activ
Cn1ccc(NS(=O)(=O)c2cc(Br)ccc2Br)n1 | 1 | 0 | · | 8 | -2 | i
COc1cccc(/C=C2\SC(=S)N(CCC(=O)NCCc3ccc(O)cc3)C2=O)c1 | 16* | 0 | i | 27 | 6 | i
CC(C)N(Cc1ccccc1)C(=O)COC(=O)c1cc[n+]([O-])cc1 | 0 | -1 | · | 4 | -1 | ·
Cc1[nH]nc(SCC(=O)Nc2cccc(O)c2)c1[N+](=O)[O-] | 22* | 0 | i | 35 | -4 | i
Cc1ccc(C(=O)CC(=O)c2ccc(C(C)(C)C)cc2)cc1 | 1 | 5 | i | -12 | 2 | i
Cc1nc(C)c(C(=O)N/N=C/c2c[nH]c3ccccc23)s1 | -4 | -2 | i | 19 | 0 | i
CC(CN1CCC(n2nccc2NC(=O)CCCc2ccccc2)CC1)c1ccccc1 (stereo unspecified) | 1 | 1 | i | -4 | 1 | i
CCC1CCCCN1C(=O)CSc1nc2c([nH]c3ccccc32)c(=O)n1C (stereo unspecified) | 17* | 2 | i | -11 | -2 | i
C=CCn1c(SCC(=O)N2CCN(c3ccc(F)cc3)CC2)nnc1-c1ccco1 | -1 | -2 | 25* | -15 | 4 | i
COc1cc(/C=C(\C#N)C(=O)Nc2ccccn2)ccc1O | -2 | 2 | i | -15 | 19 | i
COc1cc(C(=O)O/N=C(\N)c2ccc([N+](=O)[O-])cc2)cc(OC)c1OC | 1 | 1 | i | 2 | 0 | i
Cc1ccc(C2NC(=NCc3ccccc3)Nc3nc(C)cc(=O)n32)cc1 (stereo unspecified) | 1 | 1 | i | 9 | -2 | i
CC1=CC2=NC(=O)/C(=C/c3coc4ccc(Cl)cc4c3=O)C(=N)N2O1 | -1 | 36 | i | -60 | 106* | i
Cc1cc(NC(=O)c2sc(Nc3cccc(C(F)(F)F)c3)nc2N)no1 | 20* | 14 | i | -38 | 0 | i
CCC1CCCCN1CCNS(=O)(=O)c1ccc2c(c1)oc(=O)n2C (stereo unspecified) | 14* | 0 | i | -5 | 3 | i
Cc1cccc(N(Cc2ccccc2)C(=O)CCl)c1 | -1 | -2 | · | -4 | 0 | i
Cc1ccc(NC(=O)N/C=C/c2ccccc2)cc1 | 1 | 0 | i | -8 | -3 | i
COc1ccc(Cn2cc(CN3CCOCC3)nn2)cc1 | · | -2 | · | · | · | ·
Cc1ccc(NC(=S)NCc2ccccn2)cc1 | 0 | 3 | i | 74* | 1 | i
